Experimental data: ChEMBL document CHEMBL2218924, “A broad activity screen in support of a chemogenomic map for kinase signalling research and drug discovery” (Biochem J, 2013)

Tests used:
[1] = target: Calcium/calmodulin-dependent protein kinase type 1 (Homo sapiens) (UniProt Q14012); details: at 1 µM
[2] = target: Calcium/calmodulin-dependent protein kinase type 1 (Homo sapiens) (UniProt Q14012); details: at 10 µM
[3] = target: Calcium/calmodulin-dependent protein kinase type II subunit beta (Homo sapiens) (UniProt Q13554); details: at 1 µM
[4] = target: Calcium/calmodulin-dependent protein kinase type II subunit beta (Homo sapiens) (UniProt Q13554); details: at 10 µM
[5] = target: Calcium/calmodulin-dependent protein kinase type II subunit gamma (Homo sapiens) (UniProt Q13555); details: at 1 µM
[6] = target: Calcium/calmodulin-dependent protein kinase type II subunit gamma (Homo sapiens) (UniProt Q13555); details: at 10 µM
[7] = target: Calcium/calmodulin-dependent protein kinase type II subunit delta (Homo sapiens) (UniProt Q13557); details: at 1 µM
[8] = target: Calcium/calmodulin-dependent protein kinase type II subunit delta (Homo sapiens) (UniProt Q13557); details: at 10 µM
[9] = target: T1, Calcium/calmodulin-dependent protein kinase type IV (Homo sapiens) (UniProt Q16566); details: at 1 µM
T1 sequence (whole entry): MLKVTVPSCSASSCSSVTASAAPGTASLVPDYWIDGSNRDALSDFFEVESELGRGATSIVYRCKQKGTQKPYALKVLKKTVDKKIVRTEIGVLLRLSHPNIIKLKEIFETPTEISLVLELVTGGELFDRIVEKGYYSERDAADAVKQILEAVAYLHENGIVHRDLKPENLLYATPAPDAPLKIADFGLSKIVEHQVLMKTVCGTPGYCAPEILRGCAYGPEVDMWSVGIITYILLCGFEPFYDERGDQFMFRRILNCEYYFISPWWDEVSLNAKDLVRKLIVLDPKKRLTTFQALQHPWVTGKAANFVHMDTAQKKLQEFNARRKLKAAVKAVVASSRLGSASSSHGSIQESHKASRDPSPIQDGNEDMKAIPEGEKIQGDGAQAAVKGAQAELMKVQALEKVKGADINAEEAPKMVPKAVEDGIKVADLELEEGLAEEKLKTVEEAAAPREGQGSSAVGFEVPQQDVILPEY

[10] = target: T1, Calcium/calmodulin-dependent protein kinase type IV (Homo sapiens); details: at 10 µM
[11] = target: Death-associated protein kinase 1 (Homo sapiens) (UniProt P53355); details: at 10 µM
[12] = target: Death-associated protein kinase 2 (Homo sapiens) (UniProt Q9UIK4); details: at 1 µM
[13] = target: Death-associated protein kinase 2 (Homo sapiens) (UniProt Q9UIK4); details: at 10 µM
[14] = target: T2, Serine/threonine-protein kinase DCLK2 (Homo sapiens) (UniProt Q8N568); details: at 1 µM
T2 sequence (whole entry): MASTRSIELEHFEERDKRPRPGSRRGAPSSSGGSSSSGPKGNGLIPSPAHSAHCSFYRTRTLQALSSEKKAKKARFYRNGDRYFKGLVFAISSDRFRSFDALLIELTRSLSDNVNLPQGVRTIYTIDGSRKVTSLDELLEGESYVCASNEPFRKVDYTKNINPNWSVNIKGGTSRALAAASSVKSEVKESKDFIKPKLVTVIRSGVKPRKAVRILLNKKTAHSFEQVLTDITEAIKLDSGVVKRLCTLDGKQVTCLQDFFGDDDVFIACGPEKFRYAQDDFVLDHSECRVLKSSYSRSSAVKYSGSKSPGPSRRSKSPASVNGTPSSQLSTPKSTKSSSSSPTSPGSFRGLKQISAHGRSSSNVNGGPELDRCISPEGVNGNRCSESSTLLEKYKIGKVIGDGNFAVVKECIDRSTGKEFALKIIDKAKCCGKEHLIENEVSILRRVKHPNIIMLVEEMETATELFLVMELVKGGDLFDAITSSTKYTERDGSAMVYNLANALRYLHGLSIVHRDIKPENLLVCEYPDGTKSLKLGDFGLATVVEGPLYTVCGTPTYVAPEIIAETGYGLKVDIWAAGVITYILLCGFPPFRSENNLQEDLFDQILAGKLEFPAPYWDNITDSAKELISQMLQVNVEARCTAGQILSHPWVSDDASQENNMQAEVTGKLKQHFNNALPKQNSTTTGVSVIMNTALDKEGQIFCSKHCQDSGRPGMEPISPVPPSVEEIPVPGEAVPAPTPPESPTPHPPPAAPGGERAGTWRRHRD

[15] = target: T2, Serine/threonine-protein kinase DCLK2 (Homo sapiens); details: at 10 µM
[16] = target: T3, Discoidin domain-containing receptor 2 (Homo sapiens) (UniProt Q16832); details: at 1 µM
T3 sequence (whole entry): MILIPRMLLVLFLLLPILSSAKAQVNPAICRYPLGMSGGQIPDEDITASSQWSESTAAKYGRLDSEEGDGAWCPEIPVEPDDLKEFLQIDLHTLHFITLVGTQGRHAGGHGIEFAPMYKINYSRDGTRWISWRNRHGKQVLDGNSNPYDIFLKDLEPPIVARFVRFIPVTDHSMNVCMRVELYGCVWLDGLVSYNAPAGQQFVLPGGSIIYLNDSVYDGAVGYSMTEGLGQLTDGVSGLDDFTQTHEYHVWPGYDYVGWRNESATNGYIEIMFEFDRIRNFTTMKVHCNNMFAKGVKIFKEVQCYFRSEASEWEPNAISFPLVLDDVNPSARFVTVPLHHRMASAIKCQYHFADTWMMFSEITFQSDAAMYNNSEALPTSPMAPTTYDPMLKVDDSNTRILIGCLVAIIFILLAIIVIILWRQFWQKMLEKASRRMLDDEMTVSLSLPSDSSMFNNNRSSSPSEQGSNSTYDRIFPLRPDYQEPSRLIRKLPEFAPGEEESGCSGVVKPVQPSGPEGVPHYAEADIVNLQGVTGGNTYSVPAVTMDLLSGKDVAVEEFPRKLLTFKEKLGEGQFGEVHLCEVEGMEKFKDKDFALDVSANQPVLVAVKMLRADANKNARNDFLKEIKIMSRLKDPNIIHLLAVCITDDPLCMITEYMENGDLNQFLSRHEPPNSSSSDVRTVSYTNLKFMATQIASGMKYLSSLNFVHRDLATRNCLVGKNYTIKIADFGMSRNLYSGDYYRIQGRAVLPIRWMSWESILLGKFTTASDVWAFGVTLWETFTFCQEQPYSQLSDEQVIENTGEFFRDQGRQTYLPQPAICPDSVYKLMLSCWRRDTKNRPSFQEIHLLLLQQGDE

[17] = target: T3, Discoidin domain-containing receptor 2 (Homo sapiens); details: at 10 µM
[18] = target: T4, Myotonin-protein kinase (Homo sapiens) (UniProt Q09013); details: at 1 µM
T4 sequence (whole entry): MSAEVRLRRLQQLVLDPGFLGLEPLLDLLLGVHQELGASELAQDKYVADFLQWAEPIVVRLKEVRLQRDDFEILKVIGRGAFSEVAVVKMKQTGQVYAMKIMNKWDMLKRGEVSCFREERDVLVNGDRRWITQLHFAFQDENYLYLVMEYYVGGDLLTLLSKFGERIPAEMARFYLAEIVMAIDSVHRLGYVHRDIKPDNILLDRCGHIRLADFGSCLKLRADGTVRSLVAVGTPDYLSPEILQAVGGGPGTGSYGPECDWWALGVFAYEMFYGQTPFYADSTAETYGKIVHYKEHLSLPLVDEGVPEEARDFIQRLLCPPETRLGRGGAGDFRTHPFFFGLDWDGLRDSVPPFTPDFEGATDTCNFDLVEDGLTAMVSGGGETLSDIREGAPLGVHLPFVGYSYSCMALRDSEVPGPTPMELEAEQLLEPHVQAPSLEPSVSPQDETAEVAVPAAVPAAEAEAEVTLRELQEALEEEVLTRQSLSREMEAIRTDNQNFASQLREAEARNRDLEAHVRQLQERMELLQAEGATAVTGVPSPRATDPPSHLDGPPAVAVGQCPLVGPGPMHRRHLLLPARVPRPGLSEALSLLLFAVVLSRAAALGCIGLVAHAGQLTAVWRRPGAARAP

[19] = target: T4, Myotonin-protein kinase (Homo sapiens); details: at 10 µM
[20] = target: T5, Serine/threonine-protein kinase 17A (Homo sapiens) (UniProt Q9UEE5); details: at 1 µM
T5 sequence (whole entry): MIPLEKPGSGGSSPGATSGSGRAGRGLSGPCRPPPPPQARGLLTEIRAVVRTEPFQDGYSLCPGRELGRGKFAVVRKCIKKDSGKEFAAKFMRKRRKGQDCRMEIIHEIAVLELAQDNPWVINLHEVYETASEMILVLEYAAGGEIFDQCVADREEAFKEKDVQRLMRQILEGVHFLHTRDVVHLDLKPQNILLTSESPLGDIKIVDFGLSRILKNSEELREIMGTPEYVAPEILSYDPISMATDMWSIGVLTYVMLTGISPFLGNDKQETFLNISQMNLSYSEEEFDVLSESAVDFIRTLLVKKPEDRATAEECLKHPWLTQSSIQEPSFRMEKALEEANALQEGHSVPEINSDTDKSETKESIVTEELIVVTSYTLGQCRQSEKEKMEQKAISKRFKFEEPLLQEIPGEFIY

Sequence of Death-associated protein kinase 1 (Homo sapiens) (P53355 whole entry, looked up): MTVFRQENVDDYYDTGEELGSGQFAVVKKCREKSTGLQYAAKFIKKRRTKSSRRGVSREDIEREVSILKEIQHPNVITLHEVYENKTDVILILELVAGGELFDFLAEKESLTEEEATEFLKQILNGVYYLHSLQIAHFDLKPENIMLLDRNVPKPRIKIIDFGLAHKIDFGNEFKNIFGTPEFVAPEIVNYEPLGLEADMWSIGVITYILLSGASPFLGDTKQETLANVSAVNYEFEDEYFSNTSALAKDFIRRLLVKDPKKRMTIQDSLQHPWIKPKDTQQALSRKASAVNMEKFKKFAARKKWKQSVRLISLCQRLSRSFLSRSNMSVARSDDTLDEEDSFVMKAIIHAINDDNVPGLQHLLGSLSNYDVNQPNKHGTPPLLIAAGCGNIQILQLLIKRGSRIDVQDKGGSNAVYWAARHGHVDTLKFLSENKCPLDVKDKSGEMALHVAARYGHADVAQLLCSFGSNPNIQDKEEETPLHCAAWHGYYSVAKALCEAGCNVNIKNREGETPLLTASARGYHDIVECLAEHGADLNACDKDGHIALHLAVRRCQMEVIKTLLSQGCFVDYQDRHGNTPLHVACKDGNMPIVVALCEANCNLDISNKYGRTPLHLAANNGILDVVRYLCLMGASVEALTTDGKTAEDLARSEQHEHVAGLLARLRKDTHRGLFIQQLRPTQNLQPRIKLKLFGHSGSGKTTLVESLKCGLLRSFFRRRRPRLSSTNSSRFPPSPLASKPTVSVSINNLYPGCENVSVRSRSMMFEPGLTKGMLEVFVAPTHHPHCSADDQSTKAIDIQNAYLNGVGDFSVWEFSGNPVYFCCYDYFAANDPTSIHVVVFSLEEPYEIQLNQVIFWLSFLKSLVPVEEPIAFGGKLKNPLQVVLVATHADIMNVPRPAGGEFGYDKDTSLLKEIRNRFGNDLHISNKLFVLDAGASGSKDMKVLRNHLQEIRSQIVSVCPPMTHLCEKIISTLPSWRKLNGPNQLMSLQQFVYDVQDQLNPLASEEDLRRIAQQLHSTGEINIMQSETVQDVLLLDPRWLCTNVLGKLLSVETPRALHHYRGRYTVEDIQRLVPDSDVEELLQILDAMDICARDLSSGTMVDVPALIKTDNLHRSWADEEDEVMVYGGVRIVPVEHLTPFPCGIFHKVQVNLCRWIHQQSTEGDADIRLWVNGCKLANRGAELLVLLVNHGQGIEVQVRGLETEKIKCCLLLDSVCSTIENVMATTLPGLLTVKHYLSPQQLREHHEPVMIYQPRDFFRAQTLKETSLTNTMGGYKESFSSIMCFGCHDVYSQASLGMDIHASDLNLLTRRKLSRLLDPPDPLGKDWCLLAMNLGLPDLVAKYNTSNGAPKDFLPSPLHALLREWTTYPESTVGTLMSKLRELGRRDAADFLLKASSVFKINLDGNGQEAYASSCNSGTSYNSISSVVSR
Sequence of Calcium/calmodulin-dependent protein kinase type II subunit gamma (Homo sapiens) (Q13555 whole entry): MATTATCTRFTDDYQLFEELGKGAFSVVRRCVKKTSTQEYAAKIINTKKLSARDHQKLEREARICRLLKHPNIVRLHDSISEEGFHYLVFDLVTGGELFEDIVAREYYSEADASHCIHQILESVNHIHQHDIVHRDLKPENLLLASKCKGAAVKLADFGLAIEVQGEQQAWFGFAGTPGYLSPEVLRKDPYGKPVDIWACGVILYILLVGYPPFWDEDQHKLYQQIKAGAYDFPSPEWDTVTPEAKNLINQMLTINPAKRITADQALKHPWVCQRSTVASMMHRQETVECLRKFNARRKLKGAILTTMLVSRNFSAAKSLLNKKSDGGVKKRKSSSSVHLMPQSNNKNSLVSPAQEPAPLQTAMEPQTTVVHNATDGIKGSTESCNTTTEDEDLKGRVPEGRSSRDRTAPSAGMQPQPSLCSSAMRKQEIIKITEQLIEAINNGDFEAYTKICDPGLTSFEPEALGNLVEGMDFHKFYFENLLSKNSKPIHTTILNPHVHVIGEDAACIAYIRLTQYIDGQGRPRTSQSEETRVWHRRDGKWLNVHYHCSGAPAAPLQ
Sequence of Calcium/calmodulin-dependent protein kinase type II subunit delta (Homo sapiens) (Q13557 whole entry): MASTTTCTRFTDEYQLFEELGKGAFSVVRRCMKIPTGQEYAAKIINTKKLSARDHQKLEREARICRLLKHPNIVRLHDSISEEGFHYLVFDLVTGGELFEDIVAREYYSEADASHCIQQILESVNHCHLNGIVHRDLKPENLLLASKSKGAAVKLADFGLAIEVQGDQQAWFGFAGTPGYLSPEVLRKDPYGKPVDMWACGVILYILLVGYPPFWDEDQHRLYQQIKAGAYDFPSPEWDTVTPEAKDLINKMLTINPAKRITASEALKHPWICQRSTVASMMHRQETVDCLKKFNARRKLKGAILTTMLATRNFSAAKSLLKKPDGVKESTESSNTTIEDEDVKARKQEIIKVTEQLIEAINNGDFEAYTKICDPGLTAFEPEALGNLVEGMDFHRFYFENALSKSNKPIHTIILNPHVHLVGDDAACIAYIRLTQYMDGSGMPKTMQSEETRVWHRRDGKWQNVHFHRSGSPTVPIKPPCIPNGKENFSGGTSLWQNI
Sequence of Calcium/calmodulin-dependent protein kinase type II subunit beta (Homo sapiens) (Q13554 whole entry): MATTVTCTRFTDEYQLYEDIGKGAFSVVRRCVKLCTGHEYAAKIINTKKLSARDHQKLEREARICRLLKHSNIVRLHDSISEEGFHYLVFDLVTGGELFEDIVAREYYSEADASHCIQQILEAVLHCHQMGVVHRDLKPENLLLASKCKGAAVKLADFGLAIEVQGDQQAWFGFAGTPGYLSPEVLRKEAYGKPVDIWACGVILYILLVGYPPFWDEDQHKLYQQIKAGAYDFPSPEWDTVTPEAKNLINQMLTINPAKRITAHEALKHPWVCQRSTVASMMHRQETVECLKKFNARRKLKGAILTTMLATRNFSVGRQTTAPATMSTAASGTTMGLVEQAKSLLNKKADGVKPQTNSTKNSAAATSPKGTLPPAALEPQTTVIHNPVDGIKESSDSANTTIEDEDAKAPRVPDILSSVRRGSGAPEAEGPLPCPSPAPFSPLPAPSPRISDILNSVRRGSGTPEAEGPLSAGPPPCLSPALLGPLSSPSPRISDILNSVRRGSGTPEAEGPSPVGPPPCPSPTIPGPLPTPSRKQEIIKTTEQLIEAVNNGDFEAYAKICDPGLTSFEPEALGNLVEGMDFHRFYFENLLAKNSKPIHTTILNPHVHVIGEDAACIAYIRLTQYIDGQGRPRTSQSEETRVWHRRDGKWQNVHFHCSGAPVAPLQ
Sequence of Calcium/calmodulin-dependent protein kinase type 1 (Homo sapiens) (Q14012 whole entry, looked up): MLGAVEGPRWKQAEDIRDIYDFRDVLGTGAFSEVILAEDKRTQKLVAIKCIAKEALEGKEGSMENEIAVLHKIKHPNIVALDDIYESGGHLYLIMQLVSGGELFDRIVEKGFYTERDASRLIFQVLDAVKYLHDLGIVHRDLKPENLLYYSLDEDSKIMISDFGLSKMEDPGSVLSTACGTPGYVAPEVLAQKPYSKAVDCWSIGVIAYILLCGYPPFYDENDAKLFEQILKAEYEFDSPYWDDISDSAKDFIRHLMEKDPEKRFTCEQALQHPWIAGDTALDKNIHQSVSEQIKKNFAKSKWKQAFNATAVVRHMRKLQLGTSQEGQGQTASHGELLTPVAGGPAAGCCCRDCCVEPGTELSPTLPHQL
Sequence of Death-associated protein kinase 2 (Homo sapiens) (Q9UIK4 whole entry, looked up): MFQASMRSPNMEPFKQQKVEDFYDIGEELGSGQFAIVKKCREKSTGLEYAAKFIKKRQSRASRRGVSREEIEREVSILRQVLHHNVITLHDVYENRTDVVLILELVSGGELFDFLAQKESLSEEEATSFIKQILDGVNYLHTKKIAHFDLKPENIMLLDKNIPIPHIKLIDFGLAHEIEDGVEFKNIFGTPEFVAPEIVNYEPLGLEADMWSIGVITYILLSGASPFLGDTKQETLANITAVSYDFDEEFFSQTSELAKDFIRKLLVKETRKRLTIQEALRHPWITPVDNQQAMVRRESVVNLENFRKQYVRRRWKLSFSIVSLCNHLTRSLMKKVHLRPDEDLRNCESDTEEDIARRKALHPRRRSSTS

Compound	residual activity [1] [%]	residual activity [2] [%]	residual activity [3] [%]	residual activity [4] [%]	residual activity [5] [%]	residual activity [6] [%]	residual activity [7] [%]	residual activity [8] [%]	residual activity [9] [%]	residual activity [10] [%]	residual activity [11] [%]	residual activity [12] [%]	residual activity [13] [%]	residual activity [14] [%]	residual activity [15] [%]	residual activity [16] [%]	residual activity [17] [%]	residual activity [18] [%]	residual activity [19] [%]	residual activity [20] [%]
O=C1Nc2cc(Br)ccc2/C1=C1/Nc2ccccc2/C1=N\O	59	12	15	8	3	2	1	2	59	73	46	50	26	89	76	74	37	110	84	8
COc1ccc(CNc2nc(N(CCO)CCO)nc3c2ncn3C(C)C)cc1	85	55	89	55	99	63	92	54	113	78	88	102	104	94	80	91	96	104	73	106
CC#CC(=O)Nc1cc2c(Nc3ccc(F)c(Cl)c3)ncnc2cn1	98	80	91	84	108	93	107	97	121	87	90	88	104	77	96	96	93	113	115	105
Nc1ccc2ncnc(NCCc3ccc(Oc4ccccc4)cc3)c2c1	107	87	72	43	24	11	31	14	108	106	75	105	100	110	87	91	90	98	86	62
CC[n+]1c(/C=C/N(C)c2ccccc2)n(-c2ccccc2)c2ccc(-c3nc4ccccc4s3)cc21	107	26	93	38	113	99	109	78	124	95	51	100	99	110	102	116	88	120	121	119
CN(C)c1ccc(/C=C2\C(=O)Nc3ccccc32)cc1	122	116	101	76	92	46	89	35	87	89	80	102	88	88	101	104	99	111	130	25
Oc1ccc(-c2nc(-c3ccc(F)cc3)c(-c3ccncc3)[nH]2)cc1	111	100	92	52	110	89	98	76	115	99	76	110	97	113	76	69	20	112	88	–
Cc1ccc(NC2=CC(=O)c3sc(C)nc3C2=O)cc1	92	74	89	81	104	98	95	98	113	96	89	99	94	118	93	94	101	121	91	109
CC(C)n1cnc2c(NCc3ccccc3)nc(NCCCO)nc21	80	68	84	66	94	59	86	58	112	90	82	101	92	100	102	87	91	94	87	107
CN(C)CCCn1cc(C2=C(c3c[nH]c4ccccc34)C(=O)NC2=O)c2ccccc21	89	49	63	18	28	6	16	5	88	45	75	72	33	–	88	113	82	31	25	108
CO[C@@H]1[C@H](N(C)C(=O)c2ccccc2)C[C@H]2O[C@]1(C)n1c3ccccc3c3c4c(c5c6ccccc6n2c5c31)C(=O)NC4	84	29	18	4	10	-1	5	1	98	50	72	71	54	75	38	106	69	–	90	16
CC(=O)c1ccc(N2CCOCC2)cc1O	108	83	89	92	103	96	102	86	97	98	89	100	–	75	74	112	97	112	130	–
COc1cccc(-c2cc(=O)c3ccccc3o2)c1N	97	82	92	87	98	98	101	99	108	108	90	99	99	107	120	91	–	122	96	101
COc1cc2ncnc(Nc3ccc(NC(=O)c4ccccc4)cc3)c2cc1OC	99	41	102	94	–	–	108	91	–	95	83	98	106	99	104	–	89	110	145	75
